This is a sample that favours compounds with a hit; in the whole collection about 2.4% have one here.
D2 ag-1 = agonists of human D2 dopamine receptor. P14416. HEK293 T-REx D2 cells, calcium flux agonist mode. activation, % at 2 µM. 0.53% of 340,000 active. AID 485358;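 active = activation over 3 SD above normal in the single-dose calcium agonist read, cut at about 30% in these data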; also: 0% is about no effect
Target sequence (P14416 whole entry, looked up): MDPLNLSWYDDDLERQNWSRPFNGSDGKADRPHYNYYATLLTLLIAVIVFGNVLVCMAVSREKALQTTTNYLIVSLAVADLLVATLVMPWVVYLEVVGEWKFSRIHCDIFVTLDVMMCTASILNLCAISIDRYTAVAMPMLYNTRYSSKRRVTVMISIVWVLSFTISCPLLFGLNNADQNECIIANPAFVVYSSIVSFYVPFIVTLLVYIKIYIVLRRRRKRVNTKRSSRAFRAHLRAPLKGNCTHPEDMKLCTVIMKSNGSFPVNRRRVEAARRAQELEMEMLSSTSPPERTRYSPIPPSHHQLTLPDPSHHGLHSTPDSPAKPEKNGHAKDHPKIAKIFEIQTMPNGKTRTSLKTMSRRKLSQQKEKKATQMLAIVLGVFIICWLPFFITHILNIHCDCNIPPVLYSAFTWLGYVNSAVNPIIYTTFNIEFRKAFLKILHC
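HEK293 Trex D2 cells, tetracycline-induced, o/n 30 C 5% CO2; no-wash Ca dye, RT 30–90 min; 10-cycle baseline, 23 nl cpd added, kinetic Ca read 180 s; agonist hits = positive Ca response.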
D2 PAM-1 = potentiates the human D2 dopamine receptor allosterically; 0.23% of 360,000 active; P14416; potentiation, % (test concentration not listed); DiscoveRx D2 beta-arrestin cells, luminescence, 90 min; 100% = 57 uM dopamine signal; in the data active = potentiation above about 50%
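D2 cells co-treated with compound plus 50 nM dopamine (EC20) for 90 min at 37 deg C to detect potentiation. Beta-arrestin recruitment was read as enzyme-fragment luminescence after 1 h at ambient temperature. Full response was set by 57 uM dopamine.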
D2 ag-2 = activates the human D2 dopamine receptor; P14416; DiscoveRx PathHunter D2 beta-arrestin, luminescence, 90 min; 100% = 57 uM dopamine signal; activation, % (no concentration beside the values); 0.084% of 360,000 active; AID 624465; in the data active = activation above about 40%
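DiscoveRx PathHunter D2 beta-arrestin cells (2,100/well) attached overnight, then compound-stimulated 90 min at 37 C in HBSS/10 mM HEPES/0.1% Tween-20 buffer; beta-galactosidase complementation read by luminescence after 1 h at ambient temperature. Dopamine 57 uM final (EC100) as control.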
D2 antagonist = antagonists of human D2 dopamine receptor | inhibition, % at 10 µM | 2% of 340,000 active | AID 485344 | P14416 | HEK293 TREx D2 cells, calcium flux, dopamine EC80; in the data active = inhibition above about 30%; inactive = below that, where a call was filed; also: 0% is about no effect
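Tetracycline-induced HEK293 TREx cells expressing D2 receptor forced-coupled to calcium signalling, loaded with no-wash calcium dye. Compounds added and calcium flux read 180 s, then dopamine added at EC80 and read a further 180 s.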
D2 PAM-2 = D2 dopamine receptor (human) potentiation | AID 485347 | potentiation, % at 10 µM | P14416 | 0.34% of 340,000 active | HEK293 T-REx D2, calcium flux, EC20 dopamine potentiation;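 active = potentiation over 3 SD above the plate norm, cut at about 30% in these data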; also: 0% is about no effect
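Potentiation of an EC20 dopamine calcium response is measured in a force-coupled, tetracycline-inducible Hek293 Trex D2 line. Compound-only kinetic reads over 180 s flag agonists before dopamine addition.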
Active calls of the source: *; ? = inconclusive; · = not tested or not shown.

SMILES	D2 ag-1	D2 PAM-1	D2 ag-2	D2 antagonist	D2 PAM-2
Cn1cnnc1SCC(=O)Nc1nc(-c2ccccc2)cs1	-0.2	-6.7	-4.0	55.6*	-6.1
N#Cc1sc2nc(C3CC3)cc(-c3ccccc3)c2c1N	-1.5	-16.5	-2.7	1.5	8.4
CN(C)c1ccc(/C=N/NC(=O)C(O)(c2ccccc2)c2ccccc2)o1	-1.0	-8.2	1.0	32.6*	3.4
CCS(=O)(=O)NCCc1sc2nc(-c3ccc(OC)cc3)nn2c1C	0.9	·	·	·	-5.3
Cc1ccc(N2CC(C(=O)Nc3ccc4c(c3)OCO4)CC2=O)cc1 (stereo not drawn)	-1.3	3.0	-3.2	-6.1	-8.5
COC(=O)CSc1nc2ccccc2nc1SCC(=O)OC	0.7	-11.9	0.3	-7.2	31.1*
O=C1CN=C(Nc2ccccc2Cl)N1c1ccccc1	1.5	1.3	-5.3	36.4*	-5.2
CC(C)(C)C1CCC(C(=O)Nc2ccc(N3CCOCC3)cc2N2CCOCC2)CC1 (stereo not drawn)	-0.1	-4.7	-4.2	31.4*	-13.6
Cc1ccc(NC(=O)c2ccc(CSc3nccc(C)n3)cc2)cc1	-0.5	-29.7	1.3	31.1*	-21.3
COCCCNC(=O)Cn1c(=O)n(Cc2ccc(C(=O)NCc3ccc(C)cc3)cc2)c(=O)c2ccccc21	·	·	·	·	3.6
CN(C)[C@@H]1CCC[C@H]1OC(=O)C(c1ccccc1)c1ccccc1	-0.1	-34.2	-1.9	46.9*	-24.7
Cc1ccccc1NC(=O)CSc1nc(-c2ccccc2)cn1-c1ccccc1F	0.3	·	·	·	-4.6
Cc1ccc(C)c(NC(=O)Cn2c(=O)n(Cc3cccs3)c(=O)c3cccnc32)c1	-0.5	·	·	·	-18.9
CCCn1c(SCC(=O)NCc2ccco2)nnc1C(C)C	-0.4	1.2	-2.3	46.5*	-6.8
CC(CCc1ccccc1)NC(=O)CN1CCN(Cc2ccccc2)C1=O (stereo not drawn)	0.6	-4.1	-2.0	-7.2	-7.1
COc1cc(C)nc(SCC(N)=O)n1	2.9	16.4	-1.6	32.5*	·
O=C(O)c1cc(S(=O)(=O)Nc2cccc(Oc3ccccc3)c2)ccc1Br	-2.3	-3.9	-2.1	11.9	38.9*
Cc1cc(O)c(C(C)C)cc1N=Nc1ccccc1C(=O)O	-1.3	-11.8	-5.1	9.4	3.8
O=C(c1ccc([N+](=O)[O-])cc1)N1CCN(c2cccc3[nH]ccc23)CC1	15.4	-15.0	-1.8	-1.3	-9.0
CCc1c(C)nc2nc(SCc3ccccc3Cl)[nH]n2c1=O	0.4	-1.8	-0.7	31.9*	-2.4
CC(=O)c1cccc(CN2CCN(CCc3ccccc3)C(CCO)C2)c1 (stereo not drawn)	1.2	-26.2	-2.5	34.3*	-16.8
Cc1[nH]c2ccc(F)cc2c1CCN(Cc1cccnc1)C(=S)Nc1ccccc1	-0.3	-9.3	-5.4	10.6	-7.8
CCc1cccc(C)c1NC(=O)CCS(=O)(=O)c1cc(Br)cc2c1N(C(=O)C1CC1)CC2	-1.3	·	·	·	8.9
Cc1nc(C)c(-c2ccn(C(=O)NC(C)C)n2)s1	0.1	-0.6	-1.2	-5.6	-1.8
O=C(Oc1ccc(Br)cc1C(=S)N1CCOCC1)c1ccc([N+](=O)[O-])cc1[N+](=O)[O-]	1.1	56.3*	?	-3.7	37.5*
SMILES	D2 ag-1	D2 PAM-1	D2 ag-2	D2 antagonist	D2 PAM-2
Cc1ccc(S(=O)(=O)N(C)C)cc1NC(=O)CSc1nc2ccccc2[nH]1	-1.8	-35.4	0.8	30.8*	-23.3
CC(=O)NC1CC2CCCC(C1)N2Cc1ccc(C)cc1 (stereo not drawn)	0.4	-67.4	-3.6	53.8*	-25.9
N#CC1=C(c2ccccc2)/C(=C/c2ccccc2)OC1=O	1.5	-12.5	0.0	35.4*	8.7
CC(=O)N1c2c(cc(Br)cc2S(=O)(=O)NCc2ccccc2)CC1C (stereo not drawn)	-3.1	-8.5	3.6	-0.4	·
CCNC(=O)Nc1ccc(-n2nc(C)c(C(=O)OCC)c2C)nc1	-1.0	-4.8	1.9	45.0*	1.4
COc1cc(C(C)=O)ccc1OCCN1CCC(Cc2ccccc2)CC1	0.2	-20.2	-6.0	-15.0	-11.8
